An excerpt weighted towards active compounds, which were near 7.2% of everything screened.
RE007 growth inh: qHTS Assay for Inhibitors of the HIV-1 protein Vpr; S. pombe RE007 Vpr strain, BacTiter-Glo ATP luminescence, 24 h; Potency, µM (series often up to 92.2 µM), hits mostly inhibitors; 360,000 tested, 0.21% active; active = well fitted falling curve with a large enough effect; inconclusive = small, poorly fitted or top-dose-only effect; inactive = no such curve, though single readings can be large or run the other way; also: nearly all actives have a fitted effect of over 50% in size
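Fission yeast RE007 carrying one integrated HIV-1 vpr copy, seeded at OD 0.01 in PMG+AL medium with 23 nL pinned compound. Grown 24 h at 30 degrees; viability read by BacTiter-Glo luminescence after 5 min.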
MARV entry inh: qHTS for inhibitors of binding or entry into cells for Marburg Virus. Potency, µM (titrated, usually from 37.8 µM), actives largely listed as inhibitors. AID 540276, 2011. Marburg virus pseudotyped entry inhibition, cell reporter. 300,000 tested, 1.8% active; calls by dose curve; tested in HEK293 cells
Sm TGR block: qHTS Assay for the Inhibitors of Schistosoma Mansoni Peroxiredoxins. Schistosoma mansoni thioredoxin glutathione reductase (TGR), Q962Y6. purified TGR, DTNB reduction, TNB absorbance 405 nm. Potency, µM (top dose mostly 114 µM), usual class: inhibitors. 360,000 tested, 3% active. AID 485364, 2010; also: nearly all actives have a fitted effect of over 60% in size
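Kinetic colorimetric format: TGR-catalysed, NADPH-driven DTNB reduction monitored via TNB absorbance. Enzyme dispensed at 20 nM; compound exposure 15 min at room temperature before reaction start.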
HCV inhibitor: qHTS Assay for Inhibitors of Hepatitis C Virus (HCV). Huh7.5.1 HCVcc-Cre infection, luciferase reporter, 44 h. Potency, µM (titrated, usually from 41.8 µM), most hits filed as inhibitors. 340,000 tested, 3.4% active
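Luciferase read-out (15 sec integration) after a 15 min room-temperature substrate step quantifies HCVcc-Cre infection. Cells, 1,000 per well, had compound added 4 h post-plating, then virus at ~0.5 moi, and were cultured 44 h.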
Lassa entry inh: qHTS for Inhibitors of binding or entry into cells for Lassa Virus; Lassa virus pseudotype entry inhibition, cell reporter; Potency, µM (top dose mostly 37.9 µM), most hits filed as inhibitors; 300,000 tested, 1.2% active; AID 540256, 2011; calls by dose curve; tested in HEK293 cells; also: nearly all actives have a fitted effect of over 50% in size
FMDV inh: High Throughput Screening for Foot and Mouth Disease Virus Antivirals. FMDV antiviral cell-based qHTS. 410,000 tested, 1.2% active. Potency, µM (series often up to 57.9 µM), most hits filed as inhibitors; calls by dose curve; tested in HEK293T cells; also: read-out not given here; nearly all actives have a fitted effect of over 45% in size
Numbers stand for hits; – = inactive; ? = inconclusive; · = not tested or not shown. Unless noted, calls follow the shape of the dose curve; as a rule, active = well fitted curve in the direction sought with a large enough effect; inconclusive = small, poorly fitted or top-dose-only effect, or another doubt; inactive = no such curve, though single readings can be large; an effect the other way counts as inactive or inconclusive.

SMILES	RE007 growth inh	MARV entry inh	Sm TGR block	HCV inhibitor	Lassa entry inh	FMDV inh
O=C1NC(Cc2ccc(O)cc2)c2nc3ccc(Cl)cc3c(=O)n2-c2cc3ccccc3cc21 (configuration not stated)	–	·	·	·	·	?
O=C1C=C(O)c2c(O)cccc2C1=O	·	·	50µM	·	·	·
COc1ccc(CN2CCCC(n3cc(C(=O)N4CCCCC4)nn3)C2)cc1OC (configuration not stated)	·	·	·	·	·	–
CCOc1ccc(/C=N/NC(=O)c2ccccc2Cl)cc1CN1CC2CC(C1)c1cccc(=O)n1C2 (configuration not stated)	–	–	–	2.51µM	·	–
OC(COC(c1ccc(Cl)cc1)c1ccc(Cl)cc1)CN1CCc2ccccc2C1 (configuration not stated)	–	?	–	13µM	?	–
Cc1c(C(=O)c2ccc(F)cc2)c2ccccn2c1CCc1ccccn1	–	?	–	?	–	40µM
CCOc1ccc2nc(NC3=NC(c4ccc(OC)cc4)CC(=O)N3)nc(C)c2c1 (configuration not stated)	–	?	?	8.9µM	?	·
CCC(=O)N1c2ccccc2CC1C(=O)NCCCN1CCN(c2ccccc2)CC1 (configuration not stated)	·	·	–	·	–	–
COC(=O)C1CCCCN1Cc1nc(N2CCCCC2)c2cc(OC)c(OC)cc2n1 (configuration not stated)	·	·	·	·	·	–
c1cc2c(cc1Nc1nc(-c3ccc4c(c3)OCO4)cs1)OCCO2	–	–	–	–	?	–
CC(C)(C)c1ccc(OCc2ccc(C(=O)N/N=C/c3ccc(O)c(O)c3)cc2)cc1	–	?	–	5.6µM	?	?
C=CC[n+]1c(-c2ccc(Cl)cc2Cl)csc1Nc1c(C)n(C)n(-c2ccccc2)c1=O	–	?	·	13µM	?	?
O=[N+]([O-])c1ccc(NC2CCCC2)cc1	–	–	–	–	–	–
CS(=O)(=O)N1CCN(c2ccccc2NC(=O)c2ccc([N+](=O)[O-])o2)CC1	–	?	–	11.2µM	?	?
O=C(Nc1nc2n(n1)C(c1ccccc1)C=C(c1ccccc1)N2)c1ccccc1 (configuration not stated)	·	–	6.3µM	·	–	–
CCc1ccc(NC(=O)C2=CC(c3ccc(OC)c(OC)c3)=NS(=O)(=O)N2C)cc1	–	·	–	5.6µM	·	?
COc1cccc(-c2nc3c(c(SCc4ccccc4)n2)Cc2c(CO)cnc(C)c2O3)c1	·	·	–	·	–	–
COc1cccc2sc3ccc(C#CC4(O)CCCCC4)cc3c(=O)c12	–	·	–	?	·	–
COc1cccc(-c2nc(-c3ccccn3)no2)c1OC	–	–	–	?	–	–
NC(=S)NNc1c(F)c(F)c(F)c(F)c1F	?	–	40µM	–	–	–
Cc1c(C(=O)NCCc2ccccc2)cccc1-n1cnc2cccnc21	·	·	–	·	–	–
O=C(c1cc(-c2ccncc2)nc2ccccc12)N1CCN(Cc2ccccc2)CC1	–	7.94µM	·	?	?	–
O=C(CSc1nc(-c2ccco2)cc(C(F)(F)F)n1)Nc1ccc(C(=O)N2CCOCC2)cc1	–	?	–	10µM	–	–
CCN1C(=O)/C(=C/c2nc3ccccc3c(=O)n2-c2ccccc2)c2ccccc21	–	–	–	–	?	25µM
Cc1ccc(C(=O)NCc2ccco2)cc1Br	–	–	45µM	?	–	–
SMILES	RE007 growth inh	MARV entry inh	Sm TGR block	HCV inhibitor	Lassa entry inh	FMDV inh
CCN1CCN(C(=O)C2CCN(Cc3nc(-c4cccc(Cl)c4)oc3C)CC2)CC1	–	–	–	?	·	–
COc1ccc(N2CCN(C(=O)CCn3c(=O)c4cccn4c4cccnc43)CC2)cc1	·	·	–	·	–	–
COc1cc(CN(C2CCCCC2C)S(=O)(=O)c2ccc(S(=O)(=O)NC3CC3)cc2)cc(OC)c1OC (configuration not stated)	–	10µM	–	–	?	–
Cc1ccc(-c2csc(-c3nc(-c4ccc(Br)s4)cs3)n2)cc1	·	?	–	·	–	–
Cc1cccc(C2c3[nH]c4ccccc4c3CCN2Cc2cccn2-c2ncccn2)c1 (configuration not stated)	–	?	·	–	11µM	–
CC(OC(=O)c1ccc(C#N)cc1)C(=O)Nc1ccc(Cl)cn1 (configuration not stated)	–	?	–	–	–	–
CCN(Cc1ccccc1)C(=O)c1[nH]c2ccc(OC)cc2c1C	–	–	–	–	–	–
NC(=O)c1ccccc1NC(=O)/C=C/c1c(Cl)cccc1Cl	–	?	–	?	–	–
Cc1cccc(OCC(=O)NCC2(N3CCN(C)CC3)CCCCC2)c1	·	?	–	·	–	–
Cc1nn2c(=O)cc(COC(=O)c3cccc(NC(=O)c4ccc(F)cc4)c3)nc2s1	·	·	–	·	?	?
COc1cc(O)cc(/C=C/c2ccccc2)c1	–	–	·	?	?	–
Cc1ccc(C)c(CN2CCC(CNC(=O)Nc3ccc(Cl)cc3)CC2)c1	–	?	–	–	–	–
C=CCN1C=C/C(=C\C=C(C#N)C#N)c2ccccc21	–	–	–	10µM	–	–
Cc1c(CNC2CCCCC2)c(C(=O)O)c(C)n1Cc1ccc(F)cc1	·	–	–	·	–	–
COc1ccc2sc(N(CCN(C)C)C(=O)/C=C/c3cccs3)nc2c1	–	·	–	15.8µM	·	?
Nc1c2c(nc3sc4c(c13)CCCC4)-c1ccccc1CC2	–	7.1µM	–	?	11µM	–
